Data on ten compounds can be found in PubChem BioAssay (NCI).

“And” between values parts separate entries of the source, which are not always exact repeats. Equal entries are not always repeated. This is part of a sample that, as a whole, favours compounds with a hit. Of some 79,000 tested, about 15% had one in any assay. Values without a mark were called inactive. The source made the active and inactive calls. Cut-off read from the data, not from the text of the source: active = growth inhibition above about 70%; inactive = the rest.

A short description of assay [1]: NCI Yeast Anticancer Drug Screen. Data for the rad50 strain (AID 155).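 Note: 0% = growth of vehicle-only cultures of the same strain.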 Conditions: S. cerevisiae rad50 strain growth inhibition, active compounds read high. An outline of the steps: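 Genetically altered yeast (DNA repair pathway); compound treatment; growth inhibition vs vehicle ctrl.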
A short description of assay [2]: NCI Yeast Anticancer Drug Screen. Data for the mec2-1 strain (AID 157). Particulars: S. cerevisiae mec2-1 strain, active compounds read high. The procedure, abridged:
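Yeast mec2-1 mutant treated with compound. Readout: growth inhibition vs vehicle controls.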

Assay [3] can be described thus: NCI Yeast Anticancer Drug Screen. Data for the sgs1 mgt1 strain (AID 161).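 Note: 0% = growth of cultures given vehicle only.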 Particulars: S. cerevisiae sgs1 mgt1 strain, active compounds read high. An outline of the steps:
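Inhibition of yeast growth, normalised to vehicle-treated controls, is reported for a strain bearing genetic alterations in DNA damage repair.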

Assay [4] can be described thus: NCI Yeast Anticancer Drug Screen. Data for the cln2 rad14 strain (AID 165).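 Note: 0% = growth equal to vehicle treated cultures.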 Particulars: S. cerevisiae cln2 rad14 strain, active compounds read high. An outline of the steps: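 cln2 rad14 yeast strain; compound exposure; growth inhibition read vs vehicle controls.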
A short description of assay [5]: NCI Yeast Anticancer Drug Screen. Data for the bub3 strain (AID 167). Conditions: S. cerevisiae bub3 mutant strain, active compounds read high. The procedure, abridged:
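Yeast carrying a defined mutation is treated with each compound, and growth is compared with that of vehicle-exposed cells to give inhibition.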

Assay [6] in a line: NCI Yeast Anticancer Drug Screen. Data for the mlh1 rad18 strain (AID 175). Conditions: S. cerevisiae mlh1 rad18 strain growth inhibition, active compounds read high. An outline of the steps: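 Yeast w/ defined DNA-repair lesions; compound exposure; growth vs vehicle controls → % inhibition.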
[7] abbreviates: at 5.0 µM (retest, dose inferred, filed as 0.5).
Setting [8] is: at 50.0 µM (retest, dose inferred, filed as 5.0).

For `CC(Cl)CNC(C)C` (stereo not given), the growth inhibition in assay [1] (setting [7]) is -156%; in assay [1] (setting [8]), -171%; in assay [1] (at 50.0 µM), 4.95%; in assay [2] (setting [7]), -50%; in assay [2] (setting [8]), -57%; in assay [2] (at 50.0 µM) it was -9.4%. The growth inhibition in assay [3] (setting [7]) is -64%; in assay [3] (setting [8]), -67%; in assay [3] (at 50.0 µM), 3.25%; in assay [4] (setting [7]), -54%; in assay [4] (setting [8]), -67%; in assay [4] (at 50.0 µM) it was 24.5%. Moreover, the growth inhibition in assay [5] (setting [7]) is -67%; in assay [5] (setting [8]), -80%; in assay [5] (at 50.0 µM), -7.95%; in assay [6] (setting [7]), -137%; in assay [6] (setting [8]), -120%; in assay [6] (at 50.0 µM), 6.1%.

With `O=C(O)C1C2c3ccccc3C(c3ccccc32)C1Br` (stereo not given), the growth inhibition in assay [1] (setting [7]) is -13%; in assay [1] (setting [8]), 3%; in assay [1] (at 50.0 µM), 2.7%; in assay [2] (setting [7]), 0%; in assay [2] (setting [8]), 9%; in assay [2] (at 50.0 µM) it was 3.8%. For the same compound, the growth inhibition in assay [3] (setting [7]) was -7%; in assay [3] (setting [8]) it was 8%; in assay [3] (at 50.0 µM), -1.2%; in assay [4] (setting [7]), 3%; in assay [4] (setting [8]), -1%; in assay [4] (at 50.0 µM), 34.2%. In addition, the growth inhibition in assay [5] (setting [7]) was -20%; in assay [5] (setting [8]), -29%; in assay [5] (at 50.0 µM) it was -8.2%; in assay [6] (setting [7]), -11%; in assay [6] (setting [8]) it was -8%; in assay [6] (at 50.0 µM), 14.1%.

Take `CCC[CH2][Sn]1([CH2]CCC)[O]CC(CN(C)Cc2ccccc2)[O]1` (stereo not given): the growth inhibition in assay [1] (setting [7]) was 3%; in assay [1] (setting [8]) it was 3%; in assay [1] (at 50.0 µM), 88.7% (active); in assay [2] (setting [7]), 12%; in assay [2] (setting [8]) it was 12%; in assay [2] (at 50.0 µM), 90.1% (active). The growth inhibition in assay [3] (setting [7]) was -5%; in assay [3] (setting [8]), -5%; in assay [3] (at 50.0 µM), 20.2%; in assay [4] (setting [7]), -2%; in assay [4] (setting [8]), -2%; in assay [4] (at 50.0 µM), 89.2% (active). In addition, the growth inhibition was -1% in assay [5] (setting [7]); -1% in assay [5] (setting [8]); 87.5% (active) in assay [5] (at 50.0 µM); 0% in assay [6] (setting [7]); 0% in assay [6] (setting [8]); 81.8% (active) in assay [6] (at 50.0 µM).

With `CNC(=O)Oc1ccccc1/C=N\Sc1ccc(Cl)cc1`, the growth inhibition was -2% in assay [1] (setting [7]); 21% in assay [1] (setting [8]); 97.2% (active) in assay [1] (at 50.0 µM); 1% in assay [2] (setting [7]); 21% in assay [2] (setting [8]); 99% (active) in assay [2] (at 50.0 µM). In addition, the growth inhibition was 3% in assay [3] (setting [7]); 43% in assay [3] (setting [8]); 98.9% (active) in assay [3] (at 50.0 µM); -4% in assay [4] (setting [7]); 10% in assay [4] (setting [8]); 82.8% (active) in assay [4] (at 50.0 µM). Besides, the growth inhibition in assay [5] (setting [7]) was -4%; in assay [5] (setting [8]), 6%; in assay [5] (at 50.0 µM), 98.6% (active); in assay [6] (setting [7]), -2%; in assay [6] (setting [8]) it was 35%; in assay [6] (at 50.0 µM) it was 99.2% (active).

As to `CC(C)[O-].CC(C)[O-].[O-]c1cccc2cccnc12.[O-]c1cccc2cccnc12.[Ti+4]`, the growth inhibition in assay [1] (setting [7]) is 6%; in assay [1] (setting [8]), 6%; in assay [1] (at 50.0 µM), 55.5%; in assay [2] (setting [7]) it was 11%; in assay [2] (setting [8]) it was 11%; in assay [2] (at 50.0 µM) it was 70.8% (active). Also, the growth inhibition in assay [3] (setting [7]) was 4%; in assay [3] (setting [8]) it was 4%; in assay [3] (at 50.0 µM), 37.6%; in assay [4] (setting [7]), 6%; in assay [4] (setting [8]) it was 6%; in assay [4] (at 50.0 µM), 51.8%. Further, the growth inhibition was -3% in assay [5] (setting [7]); -3% in assay [5] (setting [8]); 64.8% in assay [5] (at 50.0 µM); -24% in assay [6] (setting [7]); -24% in assay [6] (setting [8]); 58.9% in assay [6] (at 50.0 µM).

Regarding `COC(=O)C1=C(O)C(C(=O)OC)[C@]2(O)[C@@H](C(=O)OC)[C@H]1C[C@@H](c1ccccc1)[C@@H]2C(=O)OC` (stereo not given in full), the growth inhibition is 4% in assay [1] (setting [7]); 98% (active) in assay [1] (setting [8]); 97.7% (active) in assay [1] (at 50.0 µM); 3% in assay [2] (setting [7]); 97% (active) in assay [2] (setting [8]); 98.3% (active) in assay [2] (at 50.0 µM). Also, the growth inhibition in assay [3] (setting [7]) was 10%; in assay [3] (setting [8]), 97% (active); in assay [3] (at 50.0 µM), 98.3% (active); in assay [4] (setting [7]), 11%; in assay [4] (setting [8]), 92% (active); in assay [4] (at 50.0 µM), 84.3% (active). In addition, the growth inhibition in assay [5] (setting [7]) was 3%; in assay [5] (setting [8]), 97% (active); in assay [5] (at 50.0 µM), 98.2% (active); in assay [6] (setting [7]), 10%; in assay [6] (setting [8]), 98% (active); in assay [6] (at 50.0 µM) it was 98.6% (active).

For `N#CC(C#N)=Cc1cc(Cl)ccc1O`, the growth inhibition in assay [1] (setting [7]) is 11%; in assay [1] (setting [8]), 79% (active); in assay [1] (at 50.0 µM), 56% and 4.55%; in assay [2] (setting [7]), -14%; in assay [2] (setting [8]), 44%; in assay [2] (at 50.0 µM), 45.5% and 17.9%. The growth inhibition was 2% in assay [3] (setting [7]); 58% in assay [3] (setting [8]); 46% and 65.7% in assay [3] (at 50.0 µM); 4% in assay [4] (setting [7]); 30% in assay [4] (setting [8]); 40.7% and -4.9% in assay [4] (at 50.0 µM). Moreover, the growth inhibition is 31% in assay [5] (setting [7]); 64% in assay [5] (setting [8]); 20.7% and 2.2% in assay [5] (at 50.0 µM); 8% in assay [6] (setting [7]); 71% (active) in assay [6] (setting [8]); 65.8% and 39.8% in assay [6] (at 50.0 µM).

Regarding `N#CC(C#N)=Cc1ccc2c(c1)OC(Cl)O2` (stereo not given), the growth inhibition in assay [1] (setting [7]) was 25%; in assay [1] (setting [8]) it was 46%; in assay [1] (at 50.0 µM), 59.6%; in assay [2] (setting [7]), 26%; in assay [2] (setting [8]), 27%; in assay [2] (at 50.0 µM), 49.2%. Further, the growth inhibition in assay [3] (setting [7]) was 15%; in assay [3] (setting [8]) it was 33%; in assay [3] (at 50.0 µM), 57.5%; in assay [4] (setting [7]), 15%; in assay [4] (setting [8]) it was 18%; in assay [4] (at 50.0 µM), 55.5%. Moreover, the growth inhibition in assay [5] (setting [7]) is -11%; in assay [5] (setting [8]), 16%; in assay [5] (at 50.0 µM), 55.9%; in assay [6] (setting [7]), 35%; in assay [6] (setting [8]) it was 35%; in assay [6] (at 50.0 µM), 66.5%.

In the case of `CC(=O)C(Br)C(C)=O.CC(=O)C(Br)C(C)=O.CC(=O)C(Br)C(C)=O.[Rh]`, the growth inhibition in assay [1] (setting [7]) is 4%; in assay [1] (setting [8]), -2%; in assay [1] (at 50.0 µM), 99.2% (active); in assay [2] (setting [7]), -22%; in assay [2] (setting [8]), 1%; in assay [2] (at 50.0 µM), 99.6% (active). The growth inhibition in assay [3] (setting [7]) was -1%; in assay [3] (setting [8]) it was 0%; in assay [3] (at 50.0 µM) it was 99.6% (active); in assay [4] (setting [7]) it was 4%; in assay [4] (setting [8]), 4%; in assay [4] (at 50.0 µM) it was 93.7% (active). Besides, the growth inhibition in assay [5] (setting [7]) is 1%; in assay [5] (setting [8]), -7%; in assay [5] (at 50.0 µM), 99.4% (active); in assay [6] (setting [7]), 6%; in assay [6] (setting [8]), -18%; in assay [6] (at 50.0 µM) it was 99.2% (active).

As to `CCn1c(O)c(C(=O)NC(C)c2ccc([N+](=O)[O-])cc2)c(=O)n(CC)c1=S` (stereo not given), the growth inhibition in assay [1] (setting [7]) is 31%; in assay [1] (setting [8]) it was 91% (active); in assay [1] (at 50.0 µM), 86.5% (active); in assay [2] (setting [7]), 33%; in assay [2] (setting [8]), 96% (active); in assay [2] (at 50.0 µM), 91.4% (active). Besides, the growth inhibition in assay [3] (setting [7]) was 24%; in assay [3] (setting [8]), 83% (active); in assay [3] (at 50.0 µM), 90.6% (active); in assay [4] (setting [7]) it was 17%; in assay [4] (setting [8]) it was 46%; in assay [4] (at 50.0 µM), 88.8% (active). Also, the growth inhibition in assay [5] (setting [7]) was 9%; in assay [5] (setting [8]) it was 78% (active); in assay [5] (at 50.0 µM) it was 89.3% (active); in assay [6] (setting [7]) it was 35%; in assay [6] (setting [8]), 92% (active); in assay [6] (at 50.0 µM) it was 87% (active).
